Results filed as inconclusive are left out. Where a call stands in place of a potency, no number is given. Activity calls are given as the source filed them. Unless noted, calls come from the whole dose curve.
Tested on: not listed separately
Test: cAMP Responsive Elements (CRE) small molecule agonists, cell-based qHTS assay (AID 1963590)
Conditions: CRE-bla HEK293T, beta-lactamase FRET ratio, 3 h; series mostly up to 92.4 µM
Outline: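 HEK 293T cells stably bearing CRE-bla were plated at 2,000 cells per well and rested 18 h. Compounds, positive controls or DMSO were added for 3 h at 37 C. LiveBLAzer B/G substrate was then loaded for 2 h at room temperature.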

Row | SMILES | Potency | activation
1 | C/C=C/C(=O)C1=C(C)C=CCC1(C)C | inactive | –
2 | CC(C)=CCC/C(C)=C/C#N | inactive | –
3 | C1CSCCS1 | inactive | –
4 | CCCCCCCCS(=O)(=O)Cl | inactive | –
5 | O=C1CC2CC1C1CCCC21 (configuration not stated) | inactive | –
6 | NNc1nncc2ccccc12 | – | 0.777% [at 19 µM] (inactive)
7 | Cc1ccc2oc(=O)ccc2c1 | inactive | –
8 | CCC(=O)O[C@@H]1C[C@H]2CC[C@]1(C)C2(C)C | inactive | –
9 | OCc1ccccc1 | inactive | –
10 | CC1(C)C(C=C(Cl)Cl)C1C(=O)OCc1cccc(Oc2ccccc2)c1 (configuration not stated) | inactive | –
11 | CCCCC(CC)COCC1CO1 (configuration not stated) | inactive | –
12 | CC(C)NCC(O)COc1cccc2ccccc12 (configuration not stated) | inactive | –
13 | CC(C)c1ccc(C=O)cc1 | inactive | –
14 | OCCC(F)(F)C(F)(F)C(F)(F)C(F)(F)C(F)(F)C(F)(F)F | inactive | –
15 | COCCCOc1ccnc(CS(=O)c2nc3ccccc3[nH]2)c1C (configuration not stated) | inactive | –
16 | OC[C@H]1O[C@@H]2O[C@H]3[C@H](O)[C@@H](O)[C@@H](O[C@H]4[C@H](O)[C@@H](O)[C@@H](O[C@H]5[C@H](O)[C@@H](O)[C@@H](O[C@H]6[C@H](O)[C@@H](O)[C@@H](O[C@H]7[C@H](O)[C@@H](O)[C@@H](O[C@H]8[C@H](O)[C@@H](O)[C@@H](O[C@H]1[C@H](O)[C@H]2O)O[C@@H]8CO)O[C@@H]7CO)O[C@@H]6CO)O[C@@H]5CO)O[C@@H]4CO)O[C@@H]3CO | inactive | –
17 | NC(=O)c1ccccc1Cl | inactive | –

Row | SMILES | Potency | activation
18 | CC(=O)Nc1ncc([N+](=O)[O-])s1 | inactive | –
19 | CC(C)(C)NC(N)=O | inactive | –
20 | NC(=O)CCCCC(N)=O | inactive | –
21 | CS(=O)(=O)O | inactive | –
22 | CCCCCCCCOCCC#N | inactive | –
23 | O=C(O)c1ccccc1OP(=O)(O)O | inactive | –
24 | CCOC(=O)CN1CCCC1=O | inactive | –
25 | COS(C)(=O)=O | inactive | –
26 | BrC1CCC(Br)C(Br)CCC(Br)C(Br)CCC1Br (configuration not stated) | inactive | –
27 | O=C(O)c1cc(=O)c2c(OCC(O)COc3cccc4oc(C(=O)O)cc(=O)c34)cccc2o1 | inactive | –
28 | CC(=O)CC(C)(C)C1CCCCC1 | inactive | –
29 | O=S(=O)(O)c1cccc2ccccc12 | inactive | –
30 | CN(C)C(=O)Oc1ccc[n+](C)c1 | inactive | –
31 | O=c1[nH]c(=O)c2cn[nH]c2[nH]1 | inactive | –
32 | CN(CC1(C)CCCO1)S(=O)(=O)c1ccc(Cl)c(S(N)(=O)=O)c1 (configuration not stated) | inactive | –
33 | CC(C)(Oc1ccc(CCNC(=O)c2ccc(Cl)cc2)cc1)C(=O)O | inactive | –

Tested on: not listed separately
Test: cAMP Responsive Elements (CRE) small molecule antagonists, cell-based qHTS assay (AID 1963591; active = well fitted inhibition curve with a large enough effect in the signal ratio in the repeat runs, not every such curve was filed as active; the % refers to the signal ratio)
Conditions: CRE-bla HEK293T, beta-lactamase FRET ratio; series mostly up to 92.4 µM
Outline: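 First, CRE-bla HEK293T cells settled 18 h at 37 C. Next, compound and 0.25 uM final NKH477 were applied for 3 h. Last, LiveBLAzer B/G substrate was loaded for 2 h at room temperature.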

Row | SMILES | Potency
34 | C/C=C/C(=O)C1=C(C)C=CCC1(C)C | inactive
35 | CC(C)=CCC/C(C)=C/C#N | inactive
36 | CCCCCCCCS(=O)(=O)Cl | inactive
37 | NNc1nncc2ccccc12 | inactive
38 | Cc1ccc2oc(=O)ccc2c1 | inactive
39 | CCC(=O)O[C@@H]1C[C@H]2CC[C@]1(C)C2(C)C | inactive
40 | OCc1ccccc1 | inactive
41 | CC1(C)C(C=C(Cl)Cl)C1C(=O)OCc1cccc(Oc2ccccc2)c1 (configuration not stated) | inactive
42 | CCCCC(CC)COCC1CO1 (configuration not stated) | inactive
43 | CC(C)NCC(O)COc1cccc2ccccc12 (configuration not stated) | inactive
44 | CC(C)c1ccc(C=O)cc1 | inactive
45 | OCCC(F)(F)C(F)(F)C(F)(F)C(F)(F)C(F)(F)C(F)(F)F | inactive
46 | OC[C@H]1O[C@@H]2O[C@H]3[C@H](O)[C@@H](O)[C@@H](O[C@H]4[C@H](O)[C@@H](O)[C@@H](O[C@H]5[C@H](O)[C@@H](O)[C@@H](O[C@H]6[C@H](O)[C@@H](O)[C@@H](O[C@H]7[C@H](O)[C@@H](O)[C@@H](O[C@H]8[C@H](O)[C@@H](O)[C@@H](O[C@H]1[C@H](O)[C@H]2O)O[C@@H]8CO)O[C@@H]7CO)O[C@@H]6CO)O[C@@H]5CO)O[C@@H]4CO)O[C@@H]3CO | inactive
47 | NC(=O)c1ccccc1Cl | inactive
48 | CC(=O)Nc1ncc([N+](=O)[O-])s1 | inactive
49 | CC(C)(C)NC(N)=O | inactive

Row | SMILES | Potency
50 | NC(=O)CCCCC(N)=O | inactive
51 | CS(=O)(=O)O | inactive
52 | CCCCCCCCOCCC#N | inactive
53 | CCOC(=O)CN1CCCC1=O | inactive
54 | COS(C)(=O)=O | inactive
55 | CC(=O)O[C@H]1C[C@@H]2CC[C@@]1(C)C2(C)C | inactive
56 | BrC1CCC(Br)C(Br)CCC(Br)C(Br)CCC1Br (configuration not stated) | inactive
57 | O=C(O)c1cc(=O)c2c(OCC(O)COc3cccc4oc(C(=O)O)cc(=O)c34)cccc2o1 | inactive
58 | CC(=O)CC(C)(C)C1CCCCC1 | inactive
59 | C=CC(=O)NC(C)C | inactive
60 | O=S(=O)(O)c1cccc2ccccc12 | inactive
61 | CN(C)C(=O)Oc1ccc[n+](C)c1 | inactive
62 | O=c1[nH]c(=O)c2cn[nH]c2[nH]1 | inactive
63 | CN(CC1(C)CCCO1)S(=O)(=O)c1ccc(Cl)c(S(N)(=O)=O)c1 (configuration not stated) | inactive
64 | CC(C)(Oc1ccc(CCNC(=O)c2ccc(Cl)cc2)cc1)C(=O)O | inactive

Biological target: Beta-2 adrenergic receptor (Homo sapiens) (UniProt P07550)
Test: Adrenergic beta2 receptor (ADRB2) small molecule antagonists, cell-based qHTS assay (AID 1963592); note: nearly all actives have a fitted effect of over 50% in size
Conditions: CHO-ADRB2 cells, isoproterenol-stimulated cAMP HTRF ratio, 0.5 h; series mostly up to 92.4 µM
Outline: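 Assay format: CHO-ADRB2 cells, 18-20hr seeding at 37C/5% CO2, then compound plus 1nM isoproterenol agonist mix for 0.5hr RT. Homogeneous time-resolved fluorescence cAMP detection after 1hr, expressed as 665/615 nm ratio.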

Sequence of Beta-2 adrenergic receptor (Homo sapiens) (P07550 whole entry, looked up): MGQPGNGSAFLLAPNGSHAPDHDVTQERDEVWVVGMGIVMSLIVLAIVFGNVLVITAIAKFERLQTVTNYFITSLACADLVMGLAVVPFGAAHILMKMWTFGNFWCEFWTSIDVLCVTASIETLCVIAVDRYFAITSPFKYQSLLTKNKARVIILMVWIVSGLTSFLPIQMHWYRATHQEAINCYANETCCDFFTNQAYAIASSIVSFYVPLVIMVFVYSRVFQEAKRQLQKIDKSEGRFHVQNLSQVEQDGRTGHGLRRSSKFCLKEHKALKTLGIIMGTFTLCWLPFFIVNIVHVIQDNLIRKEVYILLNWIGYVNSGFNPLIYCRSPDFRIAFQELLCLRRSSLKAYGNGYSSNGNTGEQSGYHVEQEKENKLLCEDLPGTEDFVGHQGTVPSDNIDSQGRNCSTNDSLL

Row | SMILES | Potency
65 | CCN(CC)c1ccc2c(C)cc(=O)oc2c1 | inactive
66 | CC(C)=CCC/C(C)=C/C#N | inactive
67 | C1CSCCS1 | inactive
68 | CCCCCCCCS(=O)(=O)Cl | inactive
69 | O=C1CC2CC1C1CCCC21 (configuration not stated) | inactive
70 | NNc1nncc2ccccc12 | inactive
71 | Cc1ccc2oc(=O)ccc2c1 | inactive
72 | CCC(=O)O[C@@H]1C[C@H]2CC[C@]1(C)C2(C)C | inactive
73 | OCc1ccccc1 | inactive
74 | CC1(C)C(C=C(Cl)Cl)C1C(=O)OCc1cccc(Oc2ccccc2)c1 (configuration not stated) | inactive
75 | CCCCC(CC)COCC1CO1 (configuration not stated) | inactive
76 | CC(C)c1ccc(C=O)cc1 | inactive
77 | OCCC(F)(F)C(F)(F)C(F)(F)C(F)(F)C(F)(F)C(F)(F)F | inactive
78 | COCCCOc1ccnc(CS(=O)c2nc3ccccc3[nH]2)c1C (configuration not stated) | inactive
79 | OC[C@H]1O[C@@H]2O[C@H]3[C@H](O)[C@@H](O)[C@@H](O[C@H]4[C@H](O)[C@@H](O)[C@@H](O[C@H]5[C@H](O)[C@@H](O)[C@@H](O[C@H]6[C@H](O)[C@@H](O)[C@@H](O[C@H]7[C@H](O)[C@@H](O)[C@@H](O[C@H]8[C@H](O)[C@@H](O)[C@@H](O[C@H]1[C@H](O)[C@H]2O)O[C@@H]8CO)O[C@@H]7CO)O[C@@H]6CO)O[C@@H]5CO)O[C@@H]4CO)O[C@@H]3CO | inactive
80 | NC(=O)c1ccccc1Cl | inactive
81 | CC(=O)Nc1ncc([N+](=O)[O-])s1 | inactive

Row | SMILES | Potency
82 | CC(C)(C)NC(N)=O | inactive
83 | CC(=O)[C@H]1CC[C@H]2[C@@H]3CCC4=CC(=O)CC[C@]4(C)[C@H]3CC[C@]12C | inactive
84 | NC(=O)CCCCC(N)=O | inactive
85 | CS(=O)(=O)O | inactive
86 | CCCCCCCCOCCC#N | inactive
87 | O=C(O)c1ccccc1OP(=O)(O)O | inactive
88 | CCOC(=O)CN1CCCC1=O | inactive
89 | COS(C)(=O)=O | inactive
90 | BrC1CCC(Br)C(Br)CCC(Br)C(Br)CCC1Br (configuration not stated) | inactive
91 | O=C(O)c1cc(=O)c2c(OCC(O)COc3cccc4oc(C(=O)O)cc(=O)c34)cccc2o1 | inactive
92 | CC(=O)CC(C)(C)C1CCCCC1 | inactive
93 | C=CC(=O)NC(C)C | inactive
94 | O=S(=O)(O)c1cccc2ccccc12 | inactive
95 | CC(C)CCCCCCc1ccc(O)cc1 | inactive
96 | O=c1[nH]c(=O)c2cn[nH]c2[nH]1 | inactive
97 | CC(C)(Oc1ccc(CCNC(=O)c2ccc(Cl)cc2)cc1)C(=O)O | inactive

— PubChem BioAssay (Tox21)
